# Records with an inconclusive call do not appear. Unmarked numbers belong to inactive results. Active and inactive are the calls of the source. Calls follow the shape of the dose curve; as a rule, active = well fitted curve in the direction sought with a large enough effect; inconclusive = small, poorly fitted or top-dose-only effect, or another doubt; inactive = no such curve, though single readings can be large; an effect the other way counts as inactive or inconclusive. Square brackets hold non-standard residues; d marks the D form. Peptide text beside a SMILES is read from it. ξ: configuration not given here. ξL = CC(C)CC(N)C(=O)O
# Test: MCF7 Cancer Cell Toxicity qHTS against the NCATS CANVASS Library (AID 1347369)
# Details: MCF7 viability, ATP luminescence (CellTiter-Glo), 72 h; series mostly up to 46 µM; activity change, negative = cytotoxicity: at the top concentration
# Procedure, shortened: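 This 72 hr qHTS scored MCF7 viability by CellTiterGlo luminescence, with 500 cells/well; bortezomib titration ran as control.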
# % is scaled to controls: 0 for no effect and ±100 for the full control effect.
Structure (SMILES),"activity change, negative = cytotoxicity",outcome
O[C@H]1C=C2[C@H]3CN(Cc4cc5c(cc43)OCO5)[C@H]2C[C@@H]1O,-3.02%,
CC[C@@H](c1cc(OC)c(OC)cc1OC)[C@H](C)[C@@H](/C(C)=C/c1cc(OC)c(OC)cc1OC)c1cc(OC)c(OC)cc1OC,-22.1%,
C/C=C/c1cc2c(c(=O)o1)C(=O)[C@@H](O)[C@H](C)O2,,inactive
COc1cc2c(cc1OC)[C@@H](c1ccc3c(c1)OCO3)C(C)[C@@H](C)C2=O (stereo partly specified),-19.6%,
CC(C)[C@@H]1CC(=O)c2coc3c2[C@H]1C[C@@H](C)C3=O,,inactive
COc1cc2oc3ccccc3c(=O)c2cc1OC,2.61% [at 91.3 µM],
COC(=O)[C@@]1(C)CCC[C@]2(C)c3cc(OC)ccc3CC[C@@H]12,-2.63%,
COc1cc2ccc(=O)oc2c(O)c1O[C@@H]1O[C@H](CO)[C@@H](O)[C@H](O)[C@H]1O,,inactive [at 27.5 µM]
CC[C@H]1[C@@H](C)[C@@H](c2cc(OC)c(OC)cc2OC)[C@H](C)[C@@H](c2cc(OC)c(OC)cc2OC)[C@@]12C=C(OC)C(=O)C=C2OC,,inactive
CC1=C(C)C(=O)OC(C(C)C2(O)CCC3C4C5OC5C5(O)CC=CC(=O)C5(C)C4CCC32C)C1 (stereo unspecified),,inactive
C[C@H](CCC(O)C(C)(O)CO)[C@@]1(O)CC[C@@]2(C)C3=C(CC[C@@]21C)[C@@]1(C)CCC(OC(=O)CCC(=O)O)C(C)(C)[C@@H]1CC3 (stereo partly specified),-7.87%,
CO[C@@H]1[C@H](O)[C@@H](C)O[C@@H](OC[C@@H]2C(C)OC(=O)/C=C/[C@H](C)C(O[C@@H]3O[C@H](C)CC4(OC(=O)O[C@@H]4C)C3O)[C@@H](C)CC(C)C(=O)/C=C/[C@H]3OC23)[C@@H]1OC (stereo partly specified),-10.4%,
C=C[C@@](C)(O)CC[C@@H]1[C@@]2(C)CCCC(C)(C)[C@@H]2CC[C@@]1(C)O,,inactive
COc1ccc([C@@H]2c3cc4c(cc3C(=O)[C@H](C)C2C)OCO4)cc1OC (stereo partly specified),-8.73%,
C/C(=C\[C@H](C)C(=O)C[C@H](O)CC1CC(=O)NC(=O)C1)[C@@H]1OC(=O)CCCC/C=C/[C@@H](O)C[C@@H]1C,,inactive
CC1=C[C@H]2[C@H]3C(=O)C(c4ccc(O)cc4)=C[C@@]3(c3ccc(O)cc3)[C@@H]1C(=O)[C@]2(C)O,-19.4%,
C/C(=C\[C@H](C)C(=O)/C=C/CC1CC(=O)NC(=O)C1)[C@@H]1OC(=O)CCCC/C=C/[C@H](O)[C@@H](O)[C@@H]1C,3.81%,
C[C@H](c1cnc(N)[nH]1)c1ccc(O)c2[nH]cc(-c3cnc(-c4c[nH]c5ccccc45)c(=O)[nH]3)c12,,inactive
COc1ccc([C@@H]2c3cc4c(cc3C[C@H](C)C2C)OCO4)cc1OC (stereo partly specified),,inactive
CC[C@@H]1[C@H](C)[C@H](c2cc(OC)c(OC)cc2OC)[C@@H](C)[C@H](c2cc(OC)c(OC)cc2OC)[C@]12C=C(OC)C(=O)C=C2OC,-17.7%,
C[C@H]1CCC2(OC1)O[C@H]1C[C@H]3[C@@H]4CC(=O)[C@]5(O)C[C@H](O)CC[C@@]5(C)[C@H]4CC[C@@]3(C)[C@H]1[C@H]2C (stereo partly specified),-12%,
C/C1=C/[C@@H](C)[C@H](O)C/C=C/CC/C=C/C(=O)O[C@@H]1[C@H](C)C(=O)CCCC1CC(=O)NC(=O)C1,-26.4%,
C=C1C[C@H]2O[C@@H]3[C@@H]4[C@H](CC[C@@](C)(O)[C@@H]42)[C@H](C)COC3(C)[C@@H](OC(=O)CCCCCCC)CC1=O (stereo partly specified),,inactive

# Test: qHTS for ATAD5 Antagonist screened against the NCATS CANVASS Library (AID 1347370); also: nearly all actives have a fitted effect of over 65% in size; also: potency is read from the fitted curve at half-maximal effect;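 as to activity change, negative = inhibition: HEK293T cells carrying an ATAD5 luciferase reporter co-treated with 10 µM 5-fluorouridine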
# Details: HEK293T-ATAD5-luc, 5-FUrd stimulated, luminescence, 16 h; series mostly up to 46.1 µM; activity change, negative = inhibition: at the top concentration
# Procedure, shortened: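 Compounds (11-point) co-dosed with 10 µM 5-FUrd for 16 h at 37 °C onto HEK293T-ATAD5 luciferase reporter cells. Viability measured by CellTiter-Fluor fluorescence, then ATAD5 reporter signal by luminescence.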
Structure (SMILES),Potency,"activity change, negative = inhibition"
CC[C@@H](c1cc(OC)c(OC)cc1OC)[C@H](C)[C@@H](/C(C)=C/c1cc(OC)c(OC)cc1OC)c1cc(OC)c(OC)cc1OC,13.2 µM (active),
CC[C@@H](C)[C@H]1NC(=O)C(CC(C)C)NC(=O)[C@@H](CC(C)C)NC(=O)[C@H](Cc2c[nH]c3ccccc23)NC(=O)CNC(=O)[C@@H](CC(N)=O)NC1=O (stereo partly drawn) (cyclo(GW[dL][ξL][dI][dN])),,29.5%
CN1CCc2cc3c(c4c2C1(C)C(=O)c1cc(O)ccc1-4)OCO3 (stereo unspecified),13.2 µM (active),
COc1cc2c(cc1OC)[C@@H](c1ccc3c(c1)OCO3)C(C)[C@@H](C)C2=O (stereo partly specified),11.7 µM (active),
CC(C)[C@@H]1CC(=O)c2coc3c2[C@H]1C[C@@H](C)C3=O,,-6.58%
COc1cc2oc3ccccc3c(=O)c2cc1OC,,22.1% [at 91.4 µM]
COC(=O)[C@@]1(C)CCC[C@]2(C)c3cc(OC)ccc3CC[C@@H]12,,-7.06%
COc1cc2ccc(=O)oc2c(O)c1O[C@@H]1O[C@H](CO)[C@@H](O)[C@H](O)[C@H]1O,,-9.81% [at 27.5 µM]
O=C1CCC(=O)N(O)CCCCCNC(=O)CCC(=O)N(O)CCCCCNC(=O)CCC(=O)N(O)CCCCCN1,,1.28%
C=C1C[C@H]2O[C@@H]3[C@@H]4[C@H](CC[C@@](C)(O)[C@@H]42)[C@H](C)COC3(C)[C@@H](OC(=O)CCCCCCC)C[C@H]1O (stereo partly specified),,19.1%
CC1=C(C)C(=O)OC(C(C)C2(O)CCC3C4C5OC5C5(O)CC=CC(=O)C5(C)C4CCC32C)C1 (stereo unspecified),,0%
C[C@H](CCC(O)C(C)(O)CO)[C@@]1(O)CC[C@@]2(C)C3=C(CC[C@@]21C)[C@@]1(C)CCC(OC(=O)CCC(=O)O)C(C)(C)[C@@H]1CC3 (stereo partly specified),,-12.8%
COc1cc(C2C3=C(Cc4cc5c(cc42)OCO5)C(=O)OC3)cc(OC)c1OC (stereo unspecified),,-27.2%
CO[C@@H]1[C@H](O)[C@@H](C)O[C@@H](OC[C@@H]2C(C)OC(=O)/C=C/[C@H](C)C(O[C@@H]3O[C@H](C)CC4(OC(=O)O[C@@H]4C)C3O)[C@@H](C)CC(C)C(=O)/C=C/[C@H]3OC23)[C@@H]1OC (stereo partly specified),16.6 µM (active),
C=C[C@@](C)(O)CC[C@@H]1[C@@]2(C)CCCC(C)(C)[C@@H]2CC[C@@]1(C)O,,1.27%
COc1ccc([C@@H]2c3cc4c(cc3C(=O)[C@H](C)C2C)OCO4)cc1OC (stereo partly specified),16.6 µM (active),
C/C(=C\[C@H](C)C(=O)C[C@H](O)CC1CC(=O)NC(=O)C1)[C@@H]1OC(=O)CCCC/C=C/[C@@H](O)C[C@@H]1C,7.41 µM (active),
CC1=C[C@H]2[C@H]3C(=O)C(c4ccc(O)cc4)=C[C@@]3(c3ccc(O)cc3)[C@@H]1C(=O)[C@]2(C)O,,6.12%
C/C(=C\[C@H](C)C(=O)/C=C/CC1CC(=O)NC(=O)C1)[C@@H]1OC(=O)CCCC/C=C/[C@H](O)[C@@H](O)[C@@H]1C,23.4 µM (active),
C[C@H](c1cnc(N)[nH]1)c1ccc(O)c2[nH]cc(-c3cnc(-c4c[nH]c5ccccc45)c(=O)[nH]3)c12,,-24.1%
CC[C@@H]1[C@H](C)[C@H](c2cc(OC)c(OC)cc2OC)[C@@H](C)[C@H](c2cc(OC)c(OC)cc2OC)[C@]12C=C(OC)C(=O)C=C2OC,23.4 µM (active),
C[C@H]1CCC2(OC1)O[C@H]1C[C@H]3[C@@H]4CC(=O)[C@]5(O)C[C@H](O)CC[C@@]5(C)[C@H]4CC[C@@]3(C)[C@H]1[C@H]2C (stereo partly specified),,-16.9%
C/C1=C/[C@@H](C)[C@H](O)C/C=C/CC/C=C/C(=O)O[C@@H]1[C@H](C)C(=O)CCCC1CC(=O)NC(=O)C1,20.9 µM (active),
